Hits are enriched below; roughly 0.97% of the tested compounds scored in any of these assays.
CtBP-E1A inh = inhibitors of CtBP/E1A interaction. AlphaScreen GST-E1A/His-CtBP binding, 1536-well; active compounds read low. activity change, % (concentration not given with the values). hit rate 0.49% among 340,000
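Steps: dispense buffer (Tris pH 8.0, NaCl 300 mM, TCEP 1 mM, BSA, Tween 20); add 5X protein mix (GST-E1A, His-CtBP, 125 nM each); pin 23 nL compound; 2 h at 37 °C, dark; add 5X beads (50 ug/mL); 1 h; read.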
PI4K2A block = PI4K2A (human) kinase inhibition; Q9BTU6; purified PI4K2A, ADP-Glo luminescence, 1 h; active compounds read low; activity change, negative = inhibition, % at 76.9 µM; hit rate 0.13% among 420,000; in the data active means activity change below about -50%; inconclusive means mostly about -30% to -49%;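 further: -100% = wells without enzyme as full effect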
Target sequence (Q9BTU6 whole entry, looked up): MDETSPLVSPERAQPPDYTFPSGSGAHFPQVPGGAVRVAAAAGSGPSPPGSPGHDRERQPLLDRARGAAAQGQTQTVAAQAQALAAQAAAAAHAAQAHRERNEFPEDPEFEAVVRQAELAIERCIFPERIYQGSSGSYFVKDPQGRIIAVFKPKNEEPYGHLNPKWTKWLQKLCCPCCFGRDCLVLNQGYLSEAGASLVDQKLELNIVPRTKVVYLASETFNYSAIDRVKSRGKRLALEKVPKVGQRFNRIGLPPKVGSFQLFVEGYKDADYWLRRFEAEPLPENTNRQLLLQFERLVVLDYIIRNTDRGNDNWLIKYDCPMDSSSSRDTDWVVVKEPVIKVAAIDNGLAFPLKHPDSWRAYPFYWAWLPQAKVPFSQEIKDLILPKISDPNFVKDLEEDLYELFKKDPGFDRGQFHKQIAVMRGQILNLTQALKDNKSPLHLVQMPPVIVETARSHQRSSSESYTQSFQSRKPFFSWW
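PI4K2A activity was measured by ADP-Glo luminescence: enzyme (4 ug/mL stock) and phosphatidylinositol (1.2 mM stock) in Tris pH 7.5/MgCl2/EGTA/Triton X-100 buffer were reacted with ATP (300 microM stock) for one hour at ambient temperature.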
Eya2 inh = inhibitors of human Eya2 phosphatase activity | O00167 | recombinant Eya2, OMFP fluorescence dephosphorylation (OMFP is methylfluorescein phosphate) | Potency, µM (doses to about 76.9 µM), without a hit: at the highest dose activity, negative = inhibition, hits mostly inhibitors | hit rate 0.006% among 330,000 | AID 488837; active means well fitted inhibition curve with a large enough effect; inconclusive means small, poorly fitted or top-dose-only effect, or effect the other way; further: potency means the concentration at half of the fitted maximal effect
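Eya2 protein (added as 0.2 uM solution) was preincubated with compound for 10 min at ambient temperature in 50 mM HEPES pH 7.5, 50 mM NaCl, 5 uM MgCl2, 0.05% BSA, 1 mM DTT. OMFP (added at 50 uM) then reacted 10 min; fluorescence read at 485/525 nm.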
CCT modulator = modulators of cytosolic chaperonin (CCT/TRiC) activity; purified chaperonin ATPase assay, HTRF ADP detection, 30 min; activity change, % (test concentration not listed), hits read low; hit rate 0.3% among 360,000; in the data active means activity change below about -30%
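TRiC at 40 or 20 nM final (batch-dependent) in 30 mM Tris pH 7.4, 100 mM KCl, 5 mM MgCl2, 1 mM DTT, with compound at single 76 uM and 10 uM ATP, 30 min at 37 deg C. ADP detected by HTRF Transcreener, 665/615 ratio.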
Six1-Eya2 inh = blocks human Six1 binding to Eya2. Q15475+O00167. AlphaScreen GST-Six1/His-Eya2 binding, biochemical; active compounds read low. hit rate 0.56% among 360,000. activity change, % (test concentration not listed)
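Six1/Eya2 binding was read as AlphaScreen signal after compounds were pinned into GST-Six1 plus His-tagged Eya2 (5X stock 250/500 nM) in pH 8.0 Tris/NaCl/TCEP buffer, beads added, then incubated 1 h, 37 C, dark.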
Numbers without * were called inactive; u = inconclusive; x = no result shown. Unless noted, no stated cut-off is given here; in the data, active means activity change below about -65%; inconclusive means mostly about -30% to -63%; inactive means weaker than that. Unless noted, on the % scale 0 is the no-effect control and ±100 the full control effect.

SMILES	CtBP-E1A inh	PI4K2A block	Eya2 inh	CCT modulator	Six1-Eya2 inh
CCCC(=O)NCC(c1ccc2c(c1)OCO2)N1CCN(c2ccc(F)cc2)CC1 (configuration not stated)	x	0	x	x	x
Cc1ccc(C2CC(c3ccco3)n3ncnc3N2)cc1 (configuration not stated)	2	1	1%	0	-1
COc1ccc2cc1Oc1cc3c(cc1OC)CC[N+](C)(C)[C@H]3Cc1ccc(cc1)Oc1c(OC)c(OC)cc3c1[C@@H](C2)[N+](C)(C)CC3	x	0	x	x	x
CNC[C@H](O)[C@@H](O)[C@H](O)[C@H](O)CO	x	1	x	x	x
NC(=O)c1sc(=S)n2c1[nH]c(=O)c1sccc12	-82*	0	13%	1	u
O=C(N/N=C/c1ccc(-c2ccc(S(=O)(=O)Nc3ncccn3)cc2)o1)c1cc2ccccc2cc1O	-20	u	22%	-2	-67*
Cc1cc(C(=O)COC(=O)/C=C/c2cccc(F)c2)c(C)n1C	1	2	3%	1	-4
CCc1ccccc1N(CC)C(=O)c1c(C)oc2ncnc(N3CCOCC3)c12	x	5	x	x	x
O=C(C[n+]1ccccc1)N/N=C/c1ccccc1F	u	4	7%	3	1
Cc1c(Cl)cccc1NC(=O)NC1CCCCC1	1	1	9%	-40*	3
O=C(Nc1cccc(O)c1)c1cccc(S(=O)(=O)N2CCCC2)c1	u	-5	-11%	-1	-72*
CCC1CCCCN1C(=O)c1ccc2nc(Cc3ccc(OC)cc3)oc2c1 (configuration not stated)	0	-4	-1%	-2	-2
Cc1occc1C(=O)N/N=C/c1ccc(N(C)C)cc1	-5	-87*	6%	1	-3
COc1cc(O)c(C=NN2C(=O)CSC2=S)c(OC)c1	u	0	x	1	-87*
COc1ccccc1/C=N\NC(=O)c1c(C)nc2ccc(Cl)cn12	-13	-4	5%	1	-2
CC(NC(=O)CN1CCCC1)C12CC3CC(CC(C3)C1)C2 (configuration not stated)	-1	-2	-4%	-2	6
Cc1cc(C(=O)OCC(=O)Nc2cccc(S(N)(=O)=O)c2)c(C)o1	-68*	0	2%	1	-16
Cc1ccc2nc(-c3ccccc3)cn2c1	-2	-70*	24%	0	0
O=C(/C=C/c1ccc(F)cc1)NC(=S)N1CCN(c2ccccn2)CC1	-74*	-2	2%	0	-15
CCN(CC)c1ccc(/C=N/NS(=O)(=O)c2ccc(C)c([N+](=O)[O-])c2)cc1	8	-2	5%	0	-17
CC(C)(C)C(=O)C(Oc1ccc(Cl)cc1)n1ccnc1 (configuration not stated)	x	3	x	x	x
CCNC(=O)COC(=O)c1cc(=O)[nH]c2ccccc12	0	-4	0%	-35*	1
O=C(O)c1ccc(NS(=O)(=O)c2ccc3c(c2)C(=O)c2ccccc2C3=O)cc1	u	-4	3%	2	-72*
CCNc1nc(NCC)nc(N/N=C/c2ccc([N+](=O)[O-])o2)n1	-85*	4	-19%	1	-83*
Cc1ccc(C(=O)Nc2ccc(N3CCCCC3)cc2)cc1	x	-1	1%	x	x
CC(C)C(=O)Nc1cccc(C(F)(F)F)c1	x	1	x	x	x
Cc1cc(S(=O)(=O)Nc2ccc3[nH]c(=O)sc3c2)ccc1F	x	-4	x	x	x
CCCCCCCCCCCCCCCCCCNC(=O)OC1CCN(C(=O)OC[C@H](COC(=O)N(Cc2cccc[n+]2CC)C(=O)c2ccccc2OC)OC)CC1	x	1	x	x	x
CSc1nnc(C)c(/C=C/Nc2ccc(C)cc2)n1	-67*	-8	0%	2	-14
Cn1cc(C(=O)N/N=C/c2c(O)ccc3ccccc23)ccc1=O	x	0	0%	-3	-89*

Source: PubChem BioAssay (National Center for Advancing Translational Sciences (NCATS))
